Data on 40 compounds can be found in PubChem BioAssay (EPA / NIEHS).

Activity calls are given as the source filed them. How the source made its calls: active means hit-call score of the fitted dose curve at least 0.9, where 1 is the maximum; inactive means score below 0.9.

In this assay the target is Transcriptional activator Myb (Homo sapiens) (UniProt P10242). As to the kind of experiment: ATG_Myb_CIS: Attagene CIS-FACTORIAL HepG2 Assay for human Myeloblastosis (Myb) Proto-Oncogene Transcription Factor (AID 2282986). To be noted: HepG2 Attagene CIS-FACTORIAL Myb reporter transcription; actives raise or lower the signal. On the procedure: ATG_CIS is a cell-based, multiplexed-readout assay that uses HepG2, a human liver cell line, with measurements taken at 24 hours after chemical dosing in a 24-well plate.ATG_Myb_CIS is one of 52 assay component(s) measured or calculated from the ATG_CIS assay. It is designed to make measurements of mRNA induction, a form of inducible reporter, as detected with fluorescence intensity signals by Reverse transcription polymerase chain reaction (RT-PCR) and Capillary electrophoresis technology.Data from the assay component ATG_Myb_CIS was analyzed into 1 assay endpoint. This assay endpoint, ATG_Myb_CIS, was analyzed with bidirectional fitting relative to DMSO as the negative control and baseline of activity. Using a type of inducible reporter, measures of mRNA for gain or loss-of-signal activity can be used to understand the reporter gene at the transcription factor-level as they relate to the gene MYB. Furthermore, this assay endpoint can be referred to as a primary readout, because this assay has produced multiple assay endpoints where this one serves a reporter gene function. To generalize the intended target to other relatable targets, this assay endpoint is annotated to the dna binding intended target family, where the subfamily is MYB proteins.
Chain of Transcriptional activator Myb (Homo sapiens) (P10242 whole entry, looked up): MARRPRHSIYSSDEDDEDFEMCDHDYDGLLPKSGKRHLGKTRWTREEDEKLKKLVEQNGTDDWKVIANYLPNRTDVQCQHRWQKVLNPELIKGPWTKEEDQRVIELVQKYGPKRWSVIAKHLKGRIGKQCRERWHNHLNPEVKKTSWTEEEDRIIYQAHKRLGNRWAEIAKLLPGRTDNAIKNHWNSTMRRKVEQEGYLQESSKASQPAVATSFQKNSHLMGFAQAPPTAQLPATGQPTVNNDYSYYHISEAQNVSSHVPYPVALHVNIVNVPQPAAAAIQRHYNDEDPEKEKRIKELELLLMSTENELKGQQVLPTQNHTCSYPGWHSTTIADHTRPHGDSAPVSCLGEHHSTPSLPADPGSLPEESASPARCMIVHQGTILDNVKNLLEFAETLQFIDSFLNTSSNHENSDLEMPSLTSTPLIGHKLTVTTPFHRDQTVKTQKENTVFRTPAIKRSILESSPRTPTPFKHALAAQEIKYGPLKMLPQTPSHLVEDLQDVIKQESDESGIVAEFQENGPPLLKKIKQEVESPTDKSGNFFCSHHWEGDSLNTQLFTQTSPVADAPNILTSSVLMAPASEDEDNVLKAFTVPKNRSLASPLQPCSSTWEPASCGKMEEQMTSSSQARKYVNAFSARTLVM
Human liver HepG2 cells are transiently transfected with multiple reporter transcription units (MRTUs) in 6-well plates using FuGene 6 reagent (Roche; 3 ml FuGene/1 mg DNA). The MRTU constructs are regulated by a cis-regulating element (promoter). […] A major difference between the CIS and TRANS system is that in CIS activities of endogenous TFs are measured, whereas the TRANS assay evaluates changes in activities of exogenous, chimeric NR-Gal4 proteins. […] At the end of 24 hour incubation, total RNA was isolated using TriZol reagent (Invitrogen). The isolated RNA is then reverse-transcribed using oligo(dT) primer and Mo-MLV reverse transcriptase (Invitrogen) with DNAse I (Ambion) treatment for 30 min. The one-tenth of the produced cDNA was amplified by PCR using Taq DNA polymerase (Invitrogen) and two reporter sequence-specific primers. The PCR products were fluorescently labeled by primer extension with 6-arboxyfluorescein (6-FAM) 5'-labeled reporter sequence-specific primer (2 min at 95 C, 20 s at 68 C and 10 min at 72 C) and these products were digested with 5U of HpaI (New England Biolabs) for 2h at 37 C. The fragments were purified using Qiaquick PCR columns (Qiagen), analyzed on an ABI 3130xL genetic analyzer (Applied Biosystems) with peak positions identified by using a set of X-rhodamine (ROX)-labeled MapMarker1000 molecular weight standards (BioVentures). The raw capillary electrophoresis data was processed using Attagraph software (Attagene).
On to `CCCCCC(CO)CCC` (stereo not given), for which the compound was called inactive.

On to `O=[N+]([O-])c1ccc(C=Cc2ccc([N+](=O)[O-])cc2S(=O)(=O)O)c(S(=O)(=O)O)c1`, for which the result was inactive.

With `C[C@H]1C[C@H]2[C@@H]3CCC4=CC(=O)C=C[C@]4(C)[C@@]3(F)[C@@H](O)C[C@]2(C)[C@@]1(O)C(=O)COP(=O)(O)O`, the outcome was inactive.

One may read the AC50 as the midpoint of the concentration-response curve, whichever way the signal moves. Take `N#Cc1nc(Cl)c(Cl)c(Cl)c1Cl`: the AC50 was 2710 nM (active).

Turning to `CNCCCC12CCC(c3ccccc31)c1ccccc12`, the call was inactive.

As for `NCCOCCO`, the outcome was inactive.

Turning to `CC(=O)O[C@]1(C(C)=O)CC[C@H]2[C@@H]3C[C@H](C)C4=CC(=O)CC[C@]4(C)[C@H]3CC[C@@]21C`, the result was inactive.

For `COc1cccc(OC)c1`, the compound was classed as inactive.

In the case of `Clc1nc(C(Cl)(Cl)Cl)c(Cl)c(Cl)c1Cl`, the outcome was inactive.

Regarding `O=C(Cl)c1cccc(C(=O)Cl)c1`, the result was inactive.

Turning to `CC(=O)Nc1ccccc1O`, the call was inactive.

As to `Cc1ccc2n[nH]nc2c1`, the result was inactive.

`CCCCCCCCC`: the compound was classed as inactive.

In the case of `O=C1OC2(c3cc(Br)c(O)c(Br)c3Oc3c2cc(Br)c(O)c3Br)c2c(Cl)c(Cl)c(Cl)c(Cl)c21`, the compound was called inactive.

For the compound `CCN(CC)CCOC(=O)c1ccc(N)cc1`, the outcome was inactive.

`COc1c(Cl)c(Cl)c(Cl)c(Cl)c1Cl`: the outcome was inactive.

On to `CC(CCO)CCCC(C)(C)O` (stereo not given), for which the outcome was inactive.

Turning to `C/C=C(\C)C(=O)OCc1ccccc1`, the compound was called inactive.

For `CC(=O)OCc1ccc2c(c1)OCO2`, the compound was classed as inactive.

For the compound `CN1[C@@H]2CC(OC(=O)[C@H](CO)c3ccccc3)C[C@H]1[C@@H]1O[C@@H]12` (stereo not given in full), the result was inactive.

For `CC1(C)CCC(C)(C)c2cc(C(=O)Nc3ccc(C(=O)O)cc3)ccc21`, the outcome was inactive.

For the compound `c1ccc(CCCc2ccccn2)cc1`, the result was inactive.

Consider `OCc1cccnc1`, for which the outcome was inactive.

Consider `CN(C)C(=N)N=C(N)N`, for which the result was inactive.

As to `CNC[C@H](O)c1cccc(O)c1`, the compound was called inactive.

Consider `O=S(=O)(O)c1ccc(O)c2ncccc12`, for which the compound was called inactive.

Take `O=C(O)c1cn(-c2ccc(F)cc2)c2cc(N3CCNCC3)c(F)cc2c1=O`: the outcome was inactive.

Turning to `O=C1CCCCCCCCCCOCCCCO1`, the compound was called inactive.

Regarding `O=C1CCc2ccccc2O1`, the outcome was inactive.

As for `O=[N+]([O-])c1cc(C(F)(F)F)ccc1Cl`, the result was inactive.

As for `CCCC(=O)OCCC(C)CCC=C(C)C` (stereo not given), the compound was called inactive.

Consider `Cc1c(Cl)c(=O)oc2cc(O)ccc12`, for which the compound was classed as inactive.

On to `CCCCCCCCCCCCSC`, for which the call was inactive.

On to `CCCc1c(OCCCOc2ccc(OCC(=O)O)cc2)ccc(C(C)=O)c1O`, for which the outcome was inactive.

Take `CC(C)(C)C(=O)c1ccccc1`: the outcome was inactive.

Consider `O=Cc1ccc(F)cc1`, for which the call was inactive.

As for `Cc1ccc(C(C)C)cc1O`, the call was inactive.

As for `O=C(O)c1cccc([N+](=O)[O-])c1`, the call was inactive.

Regarding `Cc1ccc(C(=O)c2cc(O)c(O)c([N+](=O)[O-])c2)cc1`, the outcome was inactive.

In the case of `CC(C)(C)c1cc(CCC(=O)NN)cc(C(C)(C)C)c1O`, the result was inactive.
